From PubChem BioAssay (NCI)
Compounds without any hit were thinned out: in the full panel of roughly 83,000, 20% have a hit.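 The test compound was applied at a single concentration to cells in 96-well plates for 48 hours, and percent growth was recorded.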 The source made the active and inactive calls. How the source made its calls: active means growth percent below 10; inactive means the rest.

Legend:
Assay in all cases: NCI-60 one-dose screen, 48 h (100 = growth as untreated, 0 = no growth, -100 = all killed)
Settings in all cases: 10 µM
DU-145 prostate = test system: DU-145 prostate
K-562 leukemia = test system: K-562 leukemia
MALME-3M melanoma = test system: MALME-3M melanoma
MDA-MB-231 breast = test system: MDA-MB-231 breast
RXF 393 renal = test system: RXF 393 renal
SF-268 CNS = test system: SF-268 CNS
SF-295 CNS = test system: SF-295 CNS
SF-539 CNS = test system: SF-539 CNS
UACC-257 melanoma = test system: UACC-257 melanoma
M14 melanoma = test system: M14 melanoma

Measured: growth

COCCOC(=O)NC(=O)Nc1ccc(C(=O)c2ccc(Cl)cc2)cc1
inactive: DU-145 prostate 38.2% | K-562 leukemia 11.7% | MALME-3M melanoma 56.8% | MDA-MB-231 breast 49.8% | RXF 393 renal 40% | SF-268 CNS 55.2% | SF-295 CNS 21.9% | SF-539 CNS 15.4% | UACC-257 melanoma 50.8% | M14 melanoma 20.2%

CCC1(C)OC(=O)NC1=O (stereo not given)
inactive: DU-145 prostate 111% | K-562 leukemia 91.7% | MALME-3M melanoma 106% | MDA-MB-231 breast 109% | RXF 393 renal 121% | SF-268 CNS 103% | SF-295 CNS 103% | SF-539 CNS 99.1% | UACC-257 melanoma 90.9% | M14 melanoma 97.2%

CCCCC(=O)N(c1ccc(Nc2c3ccccc3nc3cc([N+](=O)[O-])ccc23)cc1)S(C)(=O)=O
inactive: DU-145 prostate 26.3% | K-562 leukemia 64.3% | MALME-3M melanoma 92.7% | MDA-MB-231 breast 84.6% | RXF 393 renal 75.8% | SF-268 CNS 53% | SF-295 CNS 34.4% | SF-539 CNS 79.8% | UACC-257 melanoma 79.8% | M14 melanoma 92.9%

C[N+]1(CC2CO2)CCCCCC1 (stereo not given)
inactive: DU-145 prostate 107% | K-562 leukemia 119% | MALME-3M melanoma 95.8% | MDA-MB-231 breast 116% | RXF 393 renal 103% | SF-268 CNS 104% | SF-295 CNS 103% | SF-539 CNS 95.8% | UACC-257 melanoma 99.4% | M14 melanoma 106%

COc1cccc(-c2nnc(COc3ccc(-c4nc5ccccc5[nH]4)cc3OC)o2)c1
inactive: DU-145 prostate 98.9% | K-562 leukemia 55.5% | MALME-3M melanoma 89.9% | MDA-MB-231 breast 91.7% | RXF 393 renal 104% | SF-268 CNS 103% | SF-295 CNS 101% | SF-539 CNS 104% | UACC-257 melanoma 109% | M14 melanoma 103%

COc1ccc(Nc2nc(NCc3ccccc3)c3ccccc3n2)cc1
inactive: DU-145 prostate 79.6% | K-562 leukemia 55.5% | MALME-3M melanoma 39.7% | MDA-MB-231 breast 41% | RXF 393 renal 14.5% | SF-268 CNS 31.3% | SF-295 CNS 19.6% | SF-539 CNS 60.9% | UACC-257 melanoma 76.5% | M14 melanoma 76.9%

O=C(Nc1ccc(OCc2nnc(-c3ccccc3)o2)c(F)c1)Nc1ccc(Cl)c(Cl)c1
inactive: DU-145 prostate 64.1% | K-562 leukemia 34.4% | MALME-3M melanoma 57.8% | MDA-MB-231 breast 64.5% | RXF 393 renal 56.3% | SF-268 CNS 80.7% | SF-295 CNS 39.4% | SF-539 CNS 75.5% | UACC-257 melanoma 59.9% | M14 melanoma 70.4%

Brc1ccc(-c2cn3ccnc3c(-c3ccc(Br)cc3)n2)cc1
inactive: DU-145 prostate 72.7% | K-562 leukemia 16.8% | MALME-3M melanoma 39.5% | MDA-MB-231 breast 46.5% | RXF 393 renal 47% | SF-268 CNS 56.9% | SF-295 CNS 30.6% | SF-539 CNS 52.5% | UACC-257 melanoma 67.4% | M14 melanoma 20.1%

N=C(N)c1ccc(-c2ccc(-c3cccs3)s2)nc1
inactive: DU-145 prostate 64.4% | MALME-3M melanoma 57.1% | RXF 393 renal 30.8% | SF-268 CNS 70.1% | SF-539 CNS 84.5% | UACC-257 melanoma 63.2% | M14 melanoma 75%
active: K-562 leukemia -14.9% | MDA-MB-231 breast 8.8% | SF-295 CNS 7.11%

CCOC(=O)c1ccc(NC(=O)Nc2nncs2)cc1
active: DU-145 prostate -18% | K-562 leukemia 7.79% | RXF 393 renal -15.2% | SF-295 CNS -39.9% | M14 melanoma 4.02%
inactive: MALME-3M melanoma 22.2% | MDA-MB-231 breast 14.8% | SF-268 CNS 29.3% | SF-539 CNS 14.6% | UACC-257 melanoma 67.9%

COc1ccc(N2CCN(c3nc(-c4ccccc4)c(C#N)c(=O)[nH]3)CC2)cc1
inactive: DU-145 prostate 107% | K-562 leukemia 87.6% | MALME-3M melanoma 80.8% | MDA-MB-231 breast 106% | RXF 393 renal 105% | SF-268 CNS 108% | SF-295 CNS 102% | SF-539 CNS 99.6% | UACC-257 melanoma 109% | M14 melanoma 96.8%

O=C(COCc1c(-c2ccccc2)no[n+]1[O-])Nc1nc(-c2ccc(Cl)cc2)cs1
inactive: DU-145 prostate 109% | K-562 leukemia 108% | MALME-3M melanoma 97.8% | MDA-MB-231 breast 99.9% | RXF 393 renal 112% | SF-268 CNS 97.9% | SF-295 CNS 101% | SF-539 CNS 109% | UACC-257 melanoma 96.5% | M14 melanoma 108%

N=C(N)c1ccc(-c2ccc(-c3ccccc3)s2)s1
active: DU-145 prostate -93.8% | K-562 leukemia -63.1% | MALME-3M melanoma -81.1% | MDA-MB-231 breast -76.8% | RXF 393 renal -93.2% | SF-268 CNS -56.6% | SF-295 CNS -75.3% | SF-539 CNS -54.7% | UACC-257 melanoma -59.9% | M14 melanoma -68.9%

O=C(NCCCl)c1cc(Cl)cc(Cl)c1
inactive: DU-145 prostate 111% | K-562 leukemia 101% | MALME-3M melanoma 97.8% | MDA-MB-231 breast 121% | RXF 393 renal 114% | SF-268 CNS 112% | SF-295 CNS 92.4% | SF-539 CNS 101% | UACC-257 melanoma 91.8% | M14 melanoma 116%

CCN(CC)CCOC(=O)c1ccc(NC(=O)Nc2cccc(Cl)c2)cc1
inactive: DU-145 prostate 105% | K-562 leukemia 91.1% | MALME-3M melanoma 97.6% | MDA-MB-231 breast 93.7% | RXF 393 renal 99.4% | SF-268 CNS 97.3% | SF-295 CNS 93% | SF-539 CNS 98.7% | UACC-257 melanoma 91% | M14 melanoma 103%

O=C(C=P(c1ccccc1)(c1ccccc1)c1ccccc1)c1ccc(Br)cc1
inactive: DU-145 prostate 90.5% | K-562 leukemia 34.6% | MALME-3M melanoma 85.5% | MDA-MB-231 breast 77.5% | RXF 393 renal 110% | SF-268 CNS 93.5% | SF-295 CNS 91.7% | SF-539 CNS 113% | UACC-257 melanoma 102% | M14 melanoma 94.1%

COc1ccc(C(=O)/C=C/c2cc(-c3ccc4c(c3)OCO4)n[nH]2)cc1OC
inactive: DU-145 prostate 39.7% | K-562 leukemia 23.8% | MALME-3M melanoma 94.4% | MDA-MB-231 breast 58.3% | RXF 393 renal 38.6% | SF-268 CNS 45.4% | SF-295 CNS 53.4% | SF-539 CNS 42.2% | UACC-257 melanoma 109% | M14 melanoma 91.6%

O=[N+]([O-])c1ccc(Br)o1
inactive: DU-145 prostate 101% | K-562 leukemia 106% | MALME-3M melanoma 104% | MDA-MB-231 breast 107% | RXF 393 renal 106% | SF-268 CNS 95.9% | SF-295 CNS 98.8% | SF-539 CNS 98.6% | UACC-257 melanoma 110% | M14 melanoma 104%

CN(C1c2ccccc2Oc2ccccc21)S(=O)(=O)c1cc(Cl)ccc1Cl
inactive: DU-145 prostate 78.2% | K-562 leukemia 14.9% | MALME-3M melanoma 54.3% | MDA-MB-231 breast 69.7% | RXF 393 renal 73.5% | SF-268 CNS 68.6% | SF-295 CNS 29.1% | SF-539 CNS 60.6% | UACC-257 melanoma 63.6% | M14 melanoma 39.2%

COc1ccc(-c2nnc(COc3ccc(NC(=O)Nc4cccc(C(F)(F)F)c4)cc3F)o2)cc1
inactive: DU-145 prostate 71.9% | K-562 leukemia 45.3% | MALME-3M melanoma 60.5% | MDA-MB-231 breast 42.5% | RXF 393 renal 86.6% | SF-268 CNS 75.1% | SF-295 CNS 64.2% | SF-539 CNS 57.6% | UACC-257 melanoma 71.8% | M14 melanoma 60.8%

COc1ccc(-c2cc(/C=C3\C(=O)Nc4cc(Cl)ccc43)[nH]n2)cc1OC
inactive: DU-145 prostate 96.4% | K-562 leukemia 33.1% | MALME-3M melanoma 37.7% | MDA-MB-231 breast 78.2% | RXF 393 renal 73.1% | SF-268 CNS 74.4% | SF-295 CNS 47.6% | SF-539 CNS 69.1% | UACC-257 melanoma 114% | M14 melanoma 68%

CCOC(=O)/C(C#N)=C(/C)C1CC1
inactive: DU-145 prostate 108% | K-562 leukemia 117% | MALME-3M melanoma 109% | MDA-MB-231 breast 117% | RXF 393 renal 94.9% | SF-268 CNS 107% | SF-295 CNS 113% | SF-539 CNS 96.8% | UACC-257 melanoma 103% | M14 melanoma 109%

COc1ccc(-c2[nH]ncc2/C=C/c2cc(C(F)(F)F)[nH]c(=O)n2)cc1
inactive: DU-145 prostate 108% | K-562 leukemia 86.7% | MALME-3M melanoma 76.1% | MDA-MB-231 breast 103% | RXF 393 renal 125% | SF-268 CNS 97.5% | SF-295 CNS 94.7% | SF-539 CNS 86.7% | UACC-257 melanoma 98.3% | M14 melanoma 98.7%

Cc1c(C(=O)N[C@H](CO)Cc2ccccc2)[nH]c2ccc(Cl)cc2c1=O
inactive: DU-145 prostate 110% | K-562 leukemia 95.5% | MALME-3M melanoma 104% | MDA-MB-231 breast 115% | RXF 393 renal 122% | SF-268 CNS 104% | SF-295 CNS 98.2% | SF-539 CNS 98.9% | UACC-257 melanoma 108% | M14 melanoma 98.2%

CCn1nc(-c2ccccn2)c2cccnc2c1=S
inactive: DU-145 prostate 97% | K-562 leukemia 35.7% | MALME-3M melanoma 68.4% | MDA-MB-231 breast 53.3% | RXF 393 renal 110% | SF-268 CNS 94.8% | SF-295 CNS 78.1% | SF-539 CNS 89.1% | UACC-257 melanoma 35.8% | M14 melanoma 65%

Cc1ccc(-n2c(-c3cc4c([nH]c5ccccc54)c(-c4cccc(O)c4)n3)n[nH]c2=S)cc1
inactive: MALME-3M melanoma 41.3%
active: DU-145 prostate -16.6% | K-562 leukemia 9.64% | MDA-MB-231 breast -1.15% | RXF 393 renal -50.5% | SF-268 CNS 9.02% | SF-295 CNS -17.2% | SF-539 CNS -27.3% | UACC-257 melanoma 2.43% | M14 melanoma -40.1%

COc1ccc(OC)c([N+](=O)[O-])c1C=O
inactive: DU-145 prostate 116% | K-562 leukemia 42.4% | MALME-3M melanoma 108% | MDA-MB-231 breast 107% | RXF 393 renal 80.6% | SF-268 CNS 109% | SF-295 CNS 93.7% | SF-539 CNS 105% | UACC-257 melanoma 84.1% | M14 melanoma 108%

COc1cc(OC)cc(-c2ccc(-c3ccc(C(=N)N)cn3)o2)c1
active: K-562 leukemia -59.9% | MALME-3M melanoma -79.9% | MDA-MB-231 breast -83.2% | RXF 393 renal -69.9% | SF-268 CNS -20.3% | SF-295 CNS -70.5% | SF-539 CNS -69.1% | UACC-257 melanoma -80.6% | M14 melanoma -77.9%
inactive: DU-145 prostate 21.6%
